# Screening data from PubChem BioAssay.
# IL1B secr inh: inhibitors of inflammasome signaling (IL-1 beta secretion) | 4.7% of 360,000 active | activity change, % at 57.5 µM | AID 743279 | THP-1 LPS/ATP IL-1B secretion, AlphaLISA, 16 h; active compounds read low; in the data active = activity change below about -50%; inconclusive = mostly about -30% to -49%
#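 Secreted IL-1B measured by AlphaLISA bead assay after 16 h compound exposure of THP-1 cells; compounds (final up to 57.5 uM) added 1 h before LPS (250 ng/mL) and ATP (1.25 mM) stimulation; lower signal means less secretion.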
# Gal4-VP16 FLuc: inhibits Gal4-VP16 luciferase reporter, ROR gamma counter-screen. Drosophila S2 Gal4-VP16 UAS-luciferase, luminescence, 20 h. 3.5% of 310,000 active. Potency, µM (doses to about 53.6 µM), most hits filed as inhibitors;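 note: Gal4-VP16 expression switched on by copper sulfate through the metallothionein promoter; nearly all actives have a fitted effect of over 50% in size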
# DT40 TDP1 no CPT: qHTS for Inhibitors of human tyrosyl-DNA phosphodiesterase 1 (TDP1): qHTS in cells in absence of CPT | 15% of 420,000 active | AID 686978, 2013 | DT40 Tdp1-/- hTDP1 cells, no CPT, ATP luminescence, 48 h | Potency, µM (top dose mostly 46.2 µM), usual class: inhibitors; note: nearly all actives have a fitted effect of over 55% in size
#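 No-CPT arm: Tdp1-/-;hTDP1 DT40 cells (400/well) plus compounds, incubated ≥48 hr at 37 °C. Readout CellTiter-Glo luminescence.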
# RORgamma inh: ROR gamma (mouse) transcription inhibition; Potency, µM (titrated, usually from 53.6 µM), actives largely listed as inhibitors; 5.4% of 310,000 active; Drosophila S2 Gal4-RORgamma UAS-luciferase reporter, 20 h; note: nearly all actives have a fitted effect of over 60% in size
# Target sequence (P51450 whole entry, looked up, the tested form may be a part): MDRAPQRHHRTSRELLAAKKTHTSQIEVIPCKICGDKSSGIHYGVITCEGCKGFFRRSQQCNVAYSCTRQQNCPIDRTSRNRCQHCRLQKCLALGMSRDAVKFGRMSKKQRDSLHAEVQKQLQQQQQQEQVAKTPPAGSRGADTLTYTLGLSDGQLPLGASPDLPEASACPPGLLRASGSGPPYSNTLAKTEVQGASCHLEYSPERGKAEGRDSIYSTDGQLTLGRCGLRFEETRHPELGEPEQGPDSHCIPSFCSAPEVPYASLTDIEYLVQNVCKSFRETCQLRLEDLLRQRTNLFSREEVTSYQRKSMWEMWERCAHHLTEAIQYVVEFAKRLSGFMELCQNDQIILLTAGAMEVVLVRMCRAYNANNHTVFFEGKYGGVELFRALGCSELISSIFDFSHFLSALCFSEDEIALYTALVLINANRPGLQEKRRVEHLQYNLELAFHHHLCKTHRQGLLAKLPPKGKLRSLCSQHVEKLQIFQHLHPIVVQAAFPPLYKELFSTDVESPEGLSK
#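 Schneider cells (Drosophila), stable Gal4 DBD–ROR gamma + UAS-luc; 1 hr cmpd preincubation; Cu2+ induction 700 uM final; 20 hr ambient; luminescence.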
# ELG1 repair inh: inhibitors of ELG1-dependent DNA repair in HEK293T cells | HEK293T ELG1-luciferase reporter, luminescence, 16 h; DNA damage induced by 5-fluorouridine | Potency, µM (top dose mostly 46.1 µM), hits mostly inhibitors | 2.3% of 330,000 active | AID 504467; note: nearly all actives have a fitted effect of over 55% in size
#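 Step one: seed 2,000 cells per well. Step two: pin-transfer compound or DMSO alongside 5-fluorouridine. Step three: incubate 16 hr, 37 °C, 5% CO2. Step four: add ONE-Glo, wait 30 min, read luminescence.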
# DT40 TDP1 CPT: growth inhibition of DT40 Tdp1-/-;hTDP1 cells with camptothecin (screen for TDP1 inhibitors); chicken DT40 Tdp1-/-;hTDP1 cells + 20 nM CPT, ATP luminescence, 48 h; Potency, µM (titrated, usually from 46.2 µM), hits mostly inhibitors; 12% of 420,000 active; AID 686979; note: nearly all actives have a fitted effect of over 55% in size
#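 Chicken DT40 Tdp1-/- cells stably complemented with human TDP1 were seeded at 400 cells/well in medium containing 20 nM camptothecin, exposed to pin-transferred compounds, and grown at 37 °C for at least 48 hr. Viability was read as ATP luminescence.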
# Numbers stand for hits; - = inactive; ? = inconclusive; . = no result shown; [ ] = dose if it differs, or a comment. Hits are enriched below; roughly 21% of the tested compounds scored in any of these assays. Unless noted, calls come from the whole dose curve; as a rule, active = well fitted curve in the direction sought with a large enough effect; inconclusive = small, poorly fitted or top-dose-only effect, or another doubt; inactive = no such curve, though single readings can be large; an effect the other way counts as inactive or inconclusive.
SMILES,IL1B secr inh,Gal4-VP16 FLuc,DT40 TDP1 no CPT,RORgamma inh,ELG1 repair inh,DT40 TDP1 CPT
Cc1ccccc1CSc1nc2cc(C(=O)NC3CCCC3)ccc2c(=O)n1Cc1ccccc1,.,.,-,.,.,-
CCCCN(C)CCNC(=O)c1cc(-c2ccc(Cl)s2)nc2ccccc12,.,.,23µM,.,.,23µM
CCC1CCCCN1C(=O)Cn1c(=O)n(CCCCCC(=O)NCc2ccccc2Cl)c(=O)c2sccc21 (stereo unspecified),.,.,18µM,.,.,?
O=C(N/N=C/C=C/c1ccc([N+](=O)[O-])cc1)c1cccs1,-,?,-,3.98µM,-,-
C#CCN(C[C@@H]1[C@@H](OC(=O)NC2CCCC2)[C@@H](OC(=O)NC2CCCC2)Cn2c(=O)ccc(=O)n21)S(=O)(=O)c1ccc(C)cc1,-,.,2.3µM,.,.,2.6µM
O=C(Nc1nnc(C2CC2)o1)c1ccc(S(=O)(=O)N2CCc3ccccc3C2)cc1,-,1.78µM,?,0.708µM,?,-
CC(C)(C)C(=O)Nc1ccc(N2CCN(c3ccc(C(F)(F)F)cn3)CC2)nc1,-,-,1.5µM,?,9.2µM,?
COc1ccc(COC(=O)N/N=C2/C[C@@H](O)[C@@H](O)[C@@H]3[C@@H]4C(=O)N(Cc5ccccc5)C(=O)[C@H]4CC[C@@H]23)cc1,.,-[10 µM],.,-[10 µM],.,.
CCCC(=O)N(c1ccc(OCC)cc1)C1C=CS(=O)(=O)C1 (stereo unspecified),-,-,-,-,-,-
C[C@H](NC(=O)c1nc[nH]c1C(=O)N[C@@H](CCCCNC(=O)OC(C)(C)C)C(=O)OC(C)(C)C)C(=O)OC(C)(C)C,-,13µM,?,?,?,?
Cc1cccc(Cn2nnc(C(=O)Nc3cc(C)ccc3C)c2N)c1,.,.,18.4µM,.,.,29.1µM
CC(=O)Nc1ccc(NC(=O)C2(C)Cc3c(-c4cccc(NC(C)=O)c4)ccnc3O2)cc1 (stereo unspecified),-,.,-,.,.,-
COc1ccc2nc(C)cc(SCC(=O)NNC(=O)COc3cccc4ccccc34)c2c1,-,8.9µM,?,?,?,-
CCOC(=O)c1cnc(SC)nc1Oc1cccc(NS(=O)(=O)c2ccc(C)cc2)c1,-,-,16.4µM,-,-,?
CC(C)CCNC(=O)c1ccc(Cn2c(=O)c3cccn3c3cccnc32)cc1,.,.,0.52µM,.,.,?
Cc1ccc(/C=C/C(=O)Nc2ccc(Oc3ccccc3)cc2)o1,-83,?,?,-,?,?
COC(=O)c1cc2c(C)c(C)c3ccccn3c-2c1C(=O)OC,-,-,?,-,?,26µM
COc1ccccc1N1CCN(C2CCCN(C(=O)c3cccc(-c4ccco4)c3)C2)CC1 (stereo unspecified),?,-,?,-,23µM,?
Cn1cc(CN2CCC(C(=O)Nc3cccc(-c4cscn4)c3)CC2)cn1,-,-,-,-,-,-
Cc1nc(C(F)(F)F)ccc1C(=O)N1CCCC(C(=O)O)CC1 (stereo unspecified),-,.,-,.,.,-
COc1cc(C(=O)OCC(=O)NC(N)=O)cc(CN2C(=O)c3ccccc3C2=O)c1OC,-,-,-,-,-,-
CC(C)[C@H](NC(=O)c1cccc(CN(Cc2ccccc2)C(=O)/C=C/c2ccccc2)c1)C(=O)O,-,.,-,.,.,-
Cc1cccc2c(=O)cc(C(F)(F)F)[nH]c12,-,?,?,?,?,?
S=C(Nc1ccc(Oc2ccccc2)cc1)NC1CCCCC1,-,-[0.365 µM],?,2.2µM,-,26µM
Cc1sc2nc(SCC(=O)Nc3ccccc3F)[nH]c(=O)c2c1C,-,-,-,-,-,-
SMILES,IL1B secr inh,Gal4-VP16 FLuc,DT40 TDP1 no CPT,RORgamma inh,ELG1 repair inh,DT40 TDP1 CPT
CCC(=O)N1CCc2cc(Br)cc(S(=O)(=O)CCC(=O)NCc3ccc(C)cc3)c21,.,.,-,.,.,-
COc1ccc(NC(=O)N2CC[C@@]3(CCCN(C(=O)c4ccncc4)C3)C2)cc1,.,-,-,-,.,-
CC(O)[C@@H]1NC(=O)[C@H](CCCCN)NC(=O)[C@@H](Cc2c[nH]c3ccccc23)NC(=O)[C@H](Cc2ccccc2)NC(=O)[C@@H](NC(=O)[C@H](N)Cc2ccccc2)CSSC[C@@H](C(=O)N[C@H](CO)[C@@H](C)O)NC1=O (stereo partly specified),.,.,-,.,.,-
O=[N+]([O-])c1cccc(-c2cc(-c3cc(Br)ccc3O)[nH]n2)c1,-89,11µM,21µM,7.1µM,16µM,?
COc1ccc(C(=O)N/N=C/c2ccccn2)cc1,-,.,?,.,.,?
COc1ccc(NC(=O)c2ccc3c(c2)c(C)c(C)n3Cc2ccc(F)cc2)c(OC)c1,.,.,21µM,.,.,18µM
Cc1ccc(S(=O)(=O)N2CCOCC2)cc1C(=O)NC(=S)N1CC(C)CC(C)C1 (stereo unspecified),-,5µM,-,1.6µM,?,-
O=C(NCc1ccc(F)cc1)c1ccc2c(O)c(S(=O)(=O)c3ccccc3)c(=O)[nH]c2c1,.,.,-,.,.,-
CC(=NC1CCCC1)c1c(C)[nH]n(-c2nc3ccccc3s2)c1=O,-,?,?,3.55µM,?,?
COc1ccccc1NC(=O)Cc1c(C(=O)O)[nH]c2ccc(Cl)cc12,.,.,-,.,.,-
COc1ccc2c(C)nc(N/C(N)=N/S(=O)(=O)c3ccc(C)cc3)nc2c1,?,-,?,-,?,?
Cc1ccc2nc(-c3ccc4c(c3)OCCO4)cc(C(=O)O)c2c1,-,-[0.365 µM],-,5µM,?,-
Cc1nnsc1C(=O)NC1CCCc2c1cnn2-c1ccc(F)cc1F (stereo unspecified),-,7.08µM,5.8µM,?,-,6.51µM
N#Cc1ccc(S(=O)(=O)N2CCCCC2c2cc(C(=O)N3CCOCC3)no2)cc1 (stereo unspecified),-,.,-,.,.,-
Fc1ccc(C(Nc2ccccc2Cl)c2nnc(-c3ccccc3Cl)o2)cc1 (stereo unspecified),.,.,21µM,.,.,?
Cn1cc(Cl)c(C(=O)NC2CCCCCC2)n1,-,-,-,-,?,-
Cc1ccc(NC(=O)COc2ccc(N(C)S(=O)(=O)c3ccc(F)cc3)cc2)cc1,-,.,16µM,.,?,?
CSc1cccc(CN2CCC(Oc3ccc(C(=O)N4CCCCC4)cc3)CC2)c1,-88,-,-,-,-,?
Fc1ccc(-c2cc(C(F)(F)F)nc(N3CCCCC3)n2)cc1,-,-,-,-,-,-
COc1ccccc1N1CCN(C2CCCN(C(=O)c3ccoc3C)C2)CC1 (stereo unspecified),-,-,-,-,-,-
Cc1ccc(-n2nc3c(c2NC(=O)CC(C)C)CS(=O)C3)cc1 (stereo unspecified),-,-,-,-,-,-
C(=C\c1nnc2c3ccccc3ncn12)/c1ccccc1,-,?,4.6µM,?,?,5.2µM
NS(=O)(=O)c1ccc(NC(=S)NC2CCCC2)cc1,-,-,-,-,-,-
Cc1ccc([C@H]2C(C(=O)O)=CC[C@@H](c3ccc(Cl)c(Cl)c3)N2S(=O)(=O)c2ccc(C)cc2)cc1,-,.,?,.,-,?
